A short description of experiment [1]: NCI Yeast Anticancer Drug Screen. Data for the rad50 strain (AID 155).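 Note: 0% = growth of vehicle-only cultures of the same strain.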 The conditions noted are these: S. cerevisiae rad50 strain growth inhibition, active compounds read high; at 50.0 µM unless noted. The gist of the method: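 Relative growth inhibition (compound vs vehicle) was measured in yeast with a defined repair-gene alteration.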
Experiment [2] can be described thus: NCI Yeast Anticancer Drug Screen. Data for the mec2-1 strain (AID 157). The conditions noted are these: S. cerevisiae mec2-1 strain, active compounds read high; at 50.0 µM unless noted. The method in brief:
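Test agents were screened against the mec2-1 yeast strain, with defined DNA repair or cell cycle alteration. Growth was scored as inhibition against vehicle-only controls.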

A short description of experiment [3]: NCI Yeast Anticancer Drug Screen. Data for the sgs1 mgt1 strain (AID 161).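 Note: 0% = growth of cultures given vehicle only.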 Particulars: S. cerevisiae sgs1 mgt1 strain, active compounds read high; at 50.0 µM unless noted. The gist of the method: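 Read-out: growth inhibition vs vehicle controls. Cells: mutant yeast strain deficient in DNA damage repair.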
Experiment [4] can be described thus: NCI Yeast Anticancer Drug Screen. Data for the cln2 rad14 strain (AID 165).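 Note: 0% = growth equal to vehicle treated cultures.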 The conditions noted are these: S. cerevisiae cln2 rad14 strain, active compounds read high; at 50.0 µM unless noted. The gist of the method: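 Growth of compound-exposed yeast (cln2 rad14 genotype) measured and expressed as inhibition relative to vehicle.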
A short description of experiment [5]: NCI Yeast Anticancer Drug Screen. Data for the bub3 strain (AID 167). Particulars: S. cerevisiae bub3 mutant strain, active compounds read high; at 50.0 µM unless noted. The method in brief: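 Screening used yeast with an engineered genetic alteration affecting cell cycle control. Compound-exposed cultures were compared with vehicle cultures, and reduced growth was taken as inhibition.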

Experiment [6] in a line: NCI Yeast Anticancer Drug Screen. Data for the mlh1 rad18 strain (AID 175). The conditions noted are these: S. cerevisiae mlh1 rad18 strain growth inhibition, active compounds read high; at 50.0 µM unless noted. The gist of the method:
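In this whole-cell yeast screen, a strain with altered DNA damage repair is challenged with compound, and its growth is measured against matched vehicle-treated controls.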

Growth inhibition data for 21 molecules are collected here from PubChem BioAssay (NCI).

Compounds without any hit were thinned out: in the full panel of roughly 79,000, 15% have a hit. Unmarked numbers belong to inactive results. Activity calls are given as the source filed them. Cut-off read from the data, not from the text of the source: active = growth inhibition above about 70%; inactive = the rest.

As for `COC(=O)C(CCC1(C)OCCO1)C(C)=O` (stereo unspecified), the growth inhibition in experiment [1] is -10.4%; in experiment [2], -0.85%; in experiment [3], -9%; in experiment [4], 7.65%; in experiment [5], -1.55%; in experiment [6], -13%.
Regarding `Cc1ccccc1-c1nc2c(N)nc(N)nc2nc1N`, the growth inhibition was -4.2% in experiment [1]; -12.8% in experiment [2]; -23.6% in experiment [3]; -18.9% in experiment [4]; -36.9% in experiment [5]; -62% in experiment [6].
`CC(=O)Nc1snc(C)c1[N+](=O)[O-]`: the growth inhibition in experiment [1] was -4.55%; in experiment [2], -0.1%; in experiment [3] it was 6.75%; in experiment [4], -8.2%; in experiment [5], -2.9%; in experiment [6] it was 0.55%.
As to `CCOC(=O)c1ccc(NC(=S)Nc2ncccc2C)cc1`, the growth inhibition was 15.8% in experiment [1]; 11.4% in experiment [2]; 42.5% in experiment [3]; -3.3% in experiment [4]; 34.3% in experiment [5]; 21.2% in experiment [6].
Regarding `O=C1C=C(Nc2ccccc2)C(=O)C=C1Nc1ccccc1`, the growth inhibition in experiment [1] was -2.3%; in experiment [2] it was 1.65%; in experiment [3], 10%; in experiment [4], -42.2%; in experiment [5] it was 4.15%; in experiment [6], -6%.
With `CC1=C(C(=O)Nc2ccccc2)C(c2ccc(N(C)C)cc2)C(C(=O)Nc2ccccc2)=C(C)N1`, the growth inhibition in experiment [1] was -13.7%; in experiment [2], 7.4%; in experiment [3], -6.3%; in experiment [4], 24.4%; in experiment [5], -6.8%; in experiment [6], 15.8%.
`OC[C@H]1N[C@H](CO)[C@@H](O)[C@H]1O`: the growth inhibition in experiment [1] was 1.7%; in experiment [2], -10.2%; in experiment [3], 4.35%; in experiment [4], 16.8%; in experiment [5], -15.6%; in experiment [6] it was 10.2%.
As to `COCS(=O)(=O)c1ccccc1`, the growth inhibition was 2.55% in experiment [1]; -6.1% in experiment [2]; 11.8% in experiment [3]; 14.3% in experiment [4]; 6.55% in experiment [5]; 0.15% in experiment [6].
Turning to `CCOC1=Nc2ccccc2C1(C)CCO` (stereo unspecified), the growth inhibition in experiment [1] is -45.5%; in experiment [2], -13.2%; in experiment [3] it was -23.1%; in experiment [4] it was -62.2%; in experiment [5], -5%; in experiment [6], -4.3%.
In the case of `CCCCOC(c1ccccc1)c1ccccc1`, the growth inhibition was -19.8% in experiment [1]; -18.6% in experiment [2]; -11.8% in experiment [3]; -17.8% in experiment [4]; -4.25% in experiment [5]; 1.95% in experiment [6].
For the molecule `COC(=O)CCC(C)C1CCC2(C)C3=C(C(=O)CC12C)C1(C)CCC(O)C(C)(C)C1=C(O)C3` (stereo unspecified), the growth inhibition was 81.7% (active) in experiment [1]; 74.2% (active) in experiment [2]; 77.6% (active) in experiment [3]; 79.9% (active) in experiment [4]; 70.8% (active) in experiment [5]; 83.8% (active) in experiment [6].
Consider `CCSC(SCC)=C1C(=O)N(c2ccccc2)N=C1C`, for which the growth inhibition in experiment [1] is -6.75%; in experiment [2], -18.8%; in experiment [3], -4.1%; in experiment [4], 16.2%; in experiment [5], 8.6%; in experiment [6], 2.85%.
With `COc1ccc(NC(Nc2ccc(OC)cc2)C(Cl)(Cl)Cl)cc1`, the growth inhibition in experiment [1] is 15.1%; in experiment [2], 9.5%; in experiment [3], 13%; in experiment [4] it was -11.2%; in experiment [5], -4.55%; in experiment [6] it was -8.6%.
On to `CCC(C)C(NC(=O)C1CSC(C)(C)N1C=O)C(=O)OC1CCCCC1` (stereo unspecified), for which the growth inhibition is 38.9% in experiment [1]; -13.2% in experiment [2]; 19.1% in experiment [3]; -13.2% in experiment [4]; -4.9% in experiment [5]; 9.55% in experiment [6].
Turning to `CCC1CC(=O)c2ccccc2O1` (stereo unspecified), the growth inhibition in experiment [1] was 0.65%; in experiment [2], 9.55%; in experiment [3], -20.4%; in experiment [4], -2.55%; in experiment [5], 5.4%; in experiment [6], 0.4%.
For the molecule `NC(=O)N/N=C(\C(=O)C(=O)Nc1ccc(Cl)c(C(F)(F)F)c1)c1nc2ccc(C(=O)c3ccccc3)cc2[nH]c1=O`, the growth inhibition was 25.4% in experiment [1]; -1.3% in experiment [2]; 38.8% in experiment [3]; -37% in experiment [4]; -3.35% in experiment [5]; 25.1% in experiment [6].
On to `CC(C)=C1C2CCC1C(CO)C2CO` (stereo unspecified), for which the growth inhibition in experiment [1] is 4.95%; in experiment [2] it was -8.45%; in experiment [3], -13.5%; in experiment [4], -102%; in experiment [5] it was -2.4%; in experiment [6] it was -15.7%.
Regarding `CN(C(=O)Nc1ccccc1)c1ccc(O)cc1`, the growth inhibition in experiment [1] was 19.4%; in experiment [2] it was -8.55%; in experiment [3] it was -16.4%; in experiment [4], -11.9%; in experiment [5] it was -11.9%; in experiment [6], 12.7%.
For the molecule `CCCc1onc(-c2noc(CCC)c2CC)c1CC`, the growth inhibition in experiment [1] is 15.8%; in experiment [2], -6.65%; in experiment [3], -1.9%; in experiment [4], 9.85%; in experiment [5], -19.4%; in experiment [6] it was 15.7%.
Consider `O=C(O)CCCCC1CCCCC1`, for which the growth inhibition in experiment [1] is 53.1%; in experiment [2] it was 17.1%; in experiment [3] it was 38.8%; in experiment [4], 17.1%; in experiment [5] it was 33.6%; in experiment [6], 43.1%.
`COc1ccc(/C=N/NS(=O)(=O)c2ccc(NC(C)=O)cc2)cc1`: the growth inhibition is -15.2% in experiment [1]; -30.1% in experiment [2]; 16.4% in experiment [3]; 22.8% in experiment [4]; -21.8% in experiment [5]; -9.15% in experiment [6].
